Values without a mark were called inactive. The rule behind the calls is not given here.

The assay is described as follows: blockers of DNA damage checkpoint Chk1 activation – imaging, HeLa, hydroxyurea, phospho-Chk1 antibody, percent positive cells, primary screen (AID 1186). Particulars: hydroxyurea-induced phospho-Chk1 immunofluorescence imaging, higher = more signal.
Turning to `CCCCC(=C=CC[C@@H](O)c1ccccc1OCCO)C[C@@H](O)c1ccccn1`, the z-score was -0.0323.
Turning to `[N-]=[N+]=Nc1ccccc1C[C@]1(C(=O)N2CCCCC2)N=C(c2ccc(OCCCO)cc2)O[C@H]1c1ccccc1`, the z-score is -0.554.
For `C=C1C(=O)C=C2CN(C(=O)c3ccccc3)[C@@](Cc3ccc(F)cc3)(C(=O)OC)[C@@H]12`, the z-score is -2.23.
Regarding `COC(=O)C(CC#Cc1ccc2c(c1)[C@]1(C(=O)N2)[C@H](c2ccc(OCCO)cc2)N2[C@H](c3ccccc3)[C@H](c3ccccc3)OC(=O)[C@H]2[C@@H]1C(N)=O)C(=O)OC`, the z-score is -0.143.
For the compound `C=CCNC(=O)[C@H]1[C@@H]2C(=O)O[C@@H](c3ccccc3)[C@@H](c3ccccc3)N2[C@@H](c2ccc(O)cc2)[C@]12C(=O)N(C(=O)OCCOC)c1ccc(C#Cc3ccc(OC)cc3)cc12`, the z-score is 0.0708.
`C=C(C)C1CN([C@H](CO)c2ccccc2)C(=O)/C1=C\c1ccccc1` (stereo not given in full): the z-score is -0.484.
For `COC(=O)C(CC#Cc1ccc2c(c1)[C@]1(C(=O)N2)[C@H](C(N)=O)[C@H]2C(=O)O[C@H](c3ccccc3)[C@H](c3ccccc3)N2[C@@H]1c1ccccc1OCCO)C(=O)OC`, the z-score is -0.49.
Regarding `C=CC[C@H](OC(=O)Nc1ccc(SC)cc1)c1ccc(O)c(F)c1`, the z-score was 0.355.
`CN1C2C=C(c3ccc(CO)cc3)C(C3C(=O)N(C(N)=O)C(=O)C32)C1C1CC1` (stereo not given): the z-score was 0.258.
Take `CCCCN1CC=CC23O[C@@H]4/C=C\CCCOC(=O)C4[C@H]2C(=O)N(CCCCCCO)[C@@H]3C1=O` (stereo not given in full): the z-score was -0.624.
`CN(C)C(=O)[C@]1(CCS(=O)(=O)c2ccccc2)N=C(c2ccc(OCCCO)cc2)O[C@@H]1c1ccccc1CN=[N+]=[N-]`: the z-score was -0.376.
Next, `CC(C)(C)OC(=O)CC[C@@]1(C(=O)N2CCOCC2)N=C(c2ccc(OCCCO)cc2)O[C@@H]1c1ccccc1CN=[N+]=[N-]`: 0.158; `COc1ccc(CCNC(=O)[C@@H]2c3ccccc3C(=O)N(C(C)C)[C@H]2c2ccc(CO)cc2)cc1`: -0.182.
As to `COC(=O)C(CC#Cc1ccc2c(c1)[C@]1(C(=O)N2)[C@H](C(=O)N2CCCCCCC2)[C@H]2C(=O)O[C@H](c3ccccc3)[C@H](c3ccccc3)N2[C@@H]1c1ccc(OCCO)cc1)C(=O)OC`, the z-score was 0.185.
On to `O=C1N(Cc2ccccc2)Cc2ccccc2C[C@@]12COC(c1ccc(OCCCO)cc1)=N2`, for which the z-score was -0.266.
In the case of `COc1cccc(C)c1NC(=O)O[C@H]1[C@H](OC(=O)Nc2ccccc2)[C@@H](OC(=O)Nc2ccccc2)[C@@H](OC)O[C@@H]1CO`, the z-score is -0.515.
For the compound `COc1ccc(NN2C(C(O)c3ccc(F)cc3)C=CC3C(=O)N(C4CCCCC4)C(=O)C32)cc1` (stereo not given), the z-score is 0.472.
On to `COCCOC(=O)N1C(=O)[C@@]2(c3cc(C#CCCO)ccc31)[C@H](c1ccc(O)cc1)N1[C@H](c3ccccc3)[C@H](c3ccccc3)OC(=O)[C@H]1[C@@H]2C(=O)NC[C@H](O)c1ccccc1`, for which the z-score is 0.0615.
Consider `CC(C)N1CC=CC23O[C@@H]4/C=C\CCCOC(=O)C4[C@H]2C(=O)N(C(C)CO)[C@@H]3C1=O` (stereo not given in full), for which the z-score is -1.36.
As to `O=C/C=C/c1ccc(-c2ccccc2)cc1`, the z-score is 0.236.
Next, `C=CCC(OC(C)=O)[C@@H]1[C@@H](N(Cc2ccc(-c3ccccc3)cc2)C(=O)Cc2ccc(OC)cc2)c2cc(OCCCO)ccc2N1C(=O)Cc1ccc(OC)cc1` (stereo not given in full): 0.684.
Turning to `COc1ccc([Si](C)(C)[C@@H]2[C@@H](CC(=O)N(CCO)Cc3ccccc3)O[C@]3(C(=O)N(Cc4cccc(I)c4)c4ccccc43)[C@H]2C)cc1`, the z-score is 0.55.
Regarding `CCCCCN1CC=CC23O[C@@H]4/C=C\CCCOC(=O)C4[C@H]2C(=O)N(CCO)[C@@H]3C1=O` (stereo not given in full), the z-score was 0.169.
As for `COc1ccc([Si](C)(C)[C@H]2[C@H](CC(=O)N3CCC[C@H]3CO)O[C@@]3(C(=O)N(C)c4c(Br)cc(C)cc43)[C@@H]2C)cc1`, the z-score is 0.27.
As for `Cc1ccc(S[C@]2(C(=O)NC(C)C)CC(=O)N(Cc3ccccc3)[C@@H]2c2ccc(CO)cc2)cc1`, the z-score was -0.412.
As to `O=C1C2C=CC(C(O)C3CCCCC3)N(Nc3ccccc3F)C2C(=O)N1c1ccccc1` (stereo not given), the z-score is 0.0253.
For `CO[C@H]1O[C@H](CO)[C@@H](OC(=O)CCc2ccccc2)[C@@H]2OC(=O)[C@@H](Cc3ccc4ccccc4c3)C/C=C/C[C@H](Cc3ccc4ccccc4c3)C(=O)O[C@@H]12`, the z-score is -0.267.
As to `C[C@H]1C2[C@H](Cc3ccccc3)NC(=O)[C@]23C(=O)N[C@@H](Cc2ccccc2)C(=O)N2CCC[C@H]2C(=O)NC/C=C/CC/C=C/C3[C@@H]2O[C@]12C` (stereo not given in full), the z-score is -0.234.
Next, `COC(=O)C(CC#Cc1ccc2c(c1)[C@]1(C(=O)N2)[C@H](C(=O)N2CCN(c3ncccn3)CC2)[C@H]2C(=O)O[C@H](c3ccccc3)[C@H](c3ccccc3)N2[C@@H]1c1ccc(O)cc1)C(=O)OC`: -0.413; `CO[C@H]1O[C@H](CO)[C@@H](OC(=O)Nc2cccc(F)c2)[C@H](OC(=O)c2cc3ccccc3[nH]2)[C@H]1OC(=O)c1cc2ccccc2[nH]1`: -0.313; `COC(=O)C1=CC(c2ccc(CO)cc2)=CC(C2CC2)N(Cc2cc3c(cc2Br)OCO3)C=C1C(=O)OC` (stereo not given): 0.0404.
`C=CCOC(=O)[C@@H]1[C@H]2C(=O)O[C@H](c3ccccc3)[C@H](c3ccccc3)N2[C@H](c2ccc(OCCOC(=O)[C@H]3C[C@H]4C(=O)N[C@@H](CCCCN(C)C)C(=O)N4[C@H]3c3cccc(OCCO)c3)cc2)[C@@]12C(=O)Nc1ccccc12`: the z-score was -0.224.
With `C=C[C@@H](CO)NS(=O)(=O)c1ccc(Br)cc1`, the z-score is -0.734.
Regarding `COC(=O)[C@@]1(Cc2ccc(F)cc2)[C@H]2c3cc(C(=O)N4CCCC4)n(CCSCCO)c3C[C@H]2CN1C(=O)c1ccccc1`, the z-score is 0.685.
Turning to `O=C1C2C=CC(C(O)C3CC=CCC3)N(Nc3ccc([N+](=O)[O-])cc3)C2C(=O)N1c1ccccc1` (stereo not given), the z-score is 0.691.
